Assay outcomes as filed in PubChem.
HT1080 IDH1KD tx: HT-1080 IDH1 knockdown cell toxicity (counter line); HT-1080 IDH1 knockdown viability, ATP luminescence, 48 h; Potency, µM (highest dose often 46.1 µM), for inactives: at the top dose activity, negative = toxicity, usual class: cytotoxic; actives 2% (n = 360,000); AID 686971;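 further: potency means the concentration at half of the fitted maximal effect; 0% = DMSO wells and -100% = cell-free medium wells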
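Cytotoxicity counter-line: IDH1KD HT-1080, 48 h, CellTiter-Glo. Curves classed by r2, magnitude and activity.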
IL1B secr inh: blocks inflammasome-driven IL-1 beta release; THP-1 LPS/ATP IL-1B secretion, AlphaLISA, 16 h; active compounds read low; activity change, % at 57.5 µM; actives 4.7% (n = 360,000); AID 743279; in the data active means activity change below about -50%; inconclusive means mostly about -30% to -49%; further: on the % scale 0 is the no-effect control and ±100 the full control effect
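Secreted IL-1B measured by AlphaLISA bead assay after 16 h compound exposure of THP-1 cells; compounds (final up to 57.5 uM) added 1 h before LPS (250 ng/mL) and ATP (1.25 mM) stimulation; lower signal means less secretion.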
TGFb SMAD3 inh: blocks TGF-b signaling | HepG2 CAGA-GFP TGF-b/SMAD3 reporter, GFP fluorescence, 18 h; TGF-beta stimulated, 500 pg/mL final | Potency, µM (titrated, usually from 46.1 µM), without a hit: at the highest dose activity, negative = inhibition, most hits filed as inhibitors | actives 1.2% (n = 410,000) | AID 588855; further: potency means the concentration at half of the fitted maximal effect; on the % scale 0 is the no-effect control and ±100 the full control effect; nearly all actives have a fitted effect of over 65% in size
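Smad-responsive CAGA-GFP expression was quantified in HEPG2 cells exposed to compounds and 500 pg/mL final TGF-beta for 18 h at 37 degrees C; unstimulated wells defined full inhibition.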
HT1080-NT tox: kills 2HG-producing HT-1080-NT fibrosarcoma cells | HT-1080-NT fibrosarcoma viability, CellTiter-Glo ATP luminescence, 48 h | Potency, µM (doses to about 46.1 µM), without a hit: at the highest dose activity, negative = less viability, hits mostly cytotoxic | actives 1.6% (n = 360,000);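 further: NT is the 2HG producing partner of a matched IDH1 knockdown line; potency means the concentration at half of the fitted maximal effect; 0% = DMSO-treated cells and -100% = media-only wells without cells; nearly all actives have a fitted effect of over 55% in size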
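A 48-hour cytotoxicity screen used HT-1080-NT cells plated 2 hours before compound delivery. ATP-based CellTiter-Glo luminescence measured viability, normalized to DMSO and no-cell controls.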
HepG2 viability: kills HepG2 cells in TGF-b inhibitor counter-screen; HepG2 CAGA-GFP viability, ATP luminescence, 18 h; Potency, µM (top dose mostly 46.1 µM), without a hit: top-dose activity change, negative = cytotoxicity, usual class: cytotoxic; actives 0.76% (n = 410,000); AID 588856; further: potency means the concentration at half of the fitted maximal effect
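HepG2 CAGA-GFP cells (1000/well, DMEM with 1% FBS) received compound, then TGF-beta at 500 pg/mL final, and were incubated 18 hours at 37 degrees C. Viability was read by CellTiter-Glo luminescence. Media-only wells were set as complete cell-killing and DMSO as no toxicity.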
Giardia killer: kills Giardia lamblia | Giardia lamblia trophozoite viability | activity change, % at 7.66 µM, hits read low | actives 0.15% (n = 340,000) | AID 540267; in the data active means activity change below about -80%; inconclusive means between about -30% and that limit;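 further: parasites exposed to compound for two days anaerobically before the ATP read; on the % scale 0 is the no-effect control and ±100 the full control effect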
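Trophozoite viability was measured as ATP-dependent luminescence, read 15-30 min after reagent addition. Before that, parasites at 100 cells/well were exposed to compounds for 48 h, anaerobically, at 37 deg C.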
The depositor's hits bear a star; ? = inconclusive; . = no result given; ! = repeats disagree. Only some compounds are listed: those with a hit (about 6.5% of all), similar ones and a draw of the others. Unless noted, the call rests on the fitted dose curve; in most records, active means well fitted curve in the direction sought with a large enough effect; inconclusive means small, poorly fitted or top-dose-only effect, or another doubt; inactive means no such curve, though single readings can be large; an effect the other way counts as inactive or inconclusive.

SMILES	HT1080 IDH1KD tx	IL1B secr inh	TGFb SMAD3 inh	HT1080-NT tox	HepG2 viability	Giardia killer
COc1ccc(NC(=O)N(C)C[C@H]2Oc3c(NC(=O)Nc4ccc(C(F)(F)F)cc4)cccc3C(=O)N([C@H](C)CO)C[C@@H]2C)cc1	?	?	?	?	-19%	-3
O=C(Nc1ccc(N2CCN(C(=O)c3ccccc3)CC2)cc1)c1ccc2c(c1)OCCO2	-15%	-94*	?	-7%	13%	-5
CCCCNC(=O)/C(C#N)=C/c1ccc(F)cc1F	-15%	-90*	3%	-8%	-30%	-15
CCCCCCCCN1C(=O)[C@H](CC(=O)N2CCN(C(=O)C3CC3)CC2)C[C@@]2(C(=O)OC)CC(C)(C)CC=C12	?	-60*	.	?	.	.
Cc1ccc(Nc2sc(C(=O)c3ccccc3)c(N)c2C(N)=O)cc1	.	.	2%	.	-28%	.
Cc1c(NC(=O)CN2C(=O)C3C4C=CC(C4)C3C2=O)c(=O)n(-c2ccccc2)n1C (stereo not drawn)	16%	-15	6%	11%	-1%	7
CC1CCCN(C(=O)COc2ccc3c(c2)OCO3)C1 (stereo not drawn)	1%	-15	6%	16%	3%	-9
N#Cc1ccccc1S(=O)(=O)N1CCN(C(=O)CCc2ccccc2)CC1	-4%	-1	2%	-3%	-2%	-4
Cc1nc(NC(=O)C(C)(C)C)sc1C(=O)Cn1cc(CCc2ccccc2)nn1	3%	-16	-8%	3%	-31%	.
CC(=O)c1sc(NC(=O)c2ccccc2)nc1-c1ccccc1	-1%	0	-11%	-3%	-21%	-3
Cc1ccc2c(c1)/C(=N/OS(=O)(=O)c1ccccc1)CCS2	5%	18	?	1%	3%	14
CC1=NNC(=O)/C1=C\c1cn(-c2ccccc2)nc1-c1ccccc1	13µM*	-104*	8.9µM*	16µM*	10µM*	9
O=C(Nc1ccc(N2CCN(C(=O)c3ccc(Cl)cc3)CC2)cc1)c1ccc2c(c1)OCCO2	-19%	-61*	?	?	-6%	4
COc1ccc([C@@H]2CC(=O)c3c(O)cc(O)cc3O2)cc1O	19%	15	1%	49%	18%	-9
CSC1=C(C#N)C(c2ccc(Cl)cc2)C2=C(CC(C)(C)CC2=O)N1 (stereo not drawn)	8.2µM*	-3	11µM*	-29%	4%	-5
CCn1c2ccccc2c2nnc(NN)nc21	3%	32	?	-2%	-20%	16
Cc1ccc2[nH]c3c(c2c1)CN(C(=O)CN1CCCc2ccccc21)CC3	23µM*	-10	-12%	?	-22%	8
Cc1cc(C)c(S(=O)(=O)c2ccc(Cl)cc2)c(Cl)n1	-8%	9	5%	-16%	5%	-7
Cc1nc2cc(NS(=O)(=O)c3c(C)c(C)cc(C)c3C)ccc2s1	13µM*	-3	?	13µM*	-37%	10
Cc1cc2cc(C)c3nnc(SCC(=O)N4CCN(C(=O)c5ccco5)CC4)n3c2cc1C	?	-74*	-23%	-13%	-23%	-10
O=C1C=C(Nc2cccnc2)c2ccccc2C1=O	23µM*	-70*	3.5µM*	23µM*	4.5µM*	10
CCN(CC)CCN(C(=O)c1ccco1)c1nc2ccc(Cl)cc2s1	.	.	?	.	-59%	.
CCCC[n+]1ccn(-c2nc3ccccc3nc2[N-]S(=O)(=O)c2ccccc2)c1	1%	3	5%	5%	3%	-1
CNCc1cc(Br)c(OCC(=O)Nc2ccccc2OC)c(OC)c1	?	-62*	-22%	?	-23%	4
C=C1C(=O)[C@]23C[C@H]1CCC2[C@@]1(C)C(C[C@@H]3O)[C@](C)(C(=O)O)C[C@H](O)[C@@H]1O (stereo partly drawn)	-2%	1	-4%	28%	-2%	.
SMILES	HT1080 IDH1KD tx	IL1B secr inh	TGFb SMAD3 inh	HT1080-NT tox	HepG2 viability	Giardia killer
Cn1c(Sc2ccc(Cl)cc2)c(C=O)c2ccccc21	?	-81*	?	?	-54%	-14
COCCNC(=O)c1c(N)n(-c2cccc(C)c2)c2nc3ccccc3nc12	-28%	-53*	-10%	-28%	-1%	15
COc1ccc(CN2CSC(=S)N(Cc3ccc(OC)cc3)C2)cc1	0%	0	?	-3%	13µM*	-13
CCOC(=O)C1=C(C)NC(SC)=NC1c1ccc(OC)cc1 (stereo not drawn)	0%	-50*	2%	-1%	-5%	5
COc1ccc(C(=O)C2CCCN(Cc3cccn3-c3cccnc3)C2)cc1OC (stereo not drawn)	1%	0	0%	3%	-9%	9
O=C(O)c1cc(N2C(=O)C=CC2=O)cc(N2C(=O)C=CC2=O)c1	14%	24	10%	11%	14%	13
C[C@@H]1C(c2cccc(Cl)c2)=NN(c2ccc(Br)cc2)[C@H]1C(=O)N1CCOC1=O	?	-51*	10µM*	?	-30%	7
Cc1ccc(C(OCCN(C)C)c2cccc(C(F)(F)F)c2)cc1 (stereo not drawn)	-20%	-67*	?	-20%	-46%	16
Cc1ccc(S(=O)(=O)N2CCCC(C(=O)NCc3ccco3)C2)cc1Cl (stereo not drawn)	6%	-8	?	10%	-3%	-15
COCCCNC(=S)N/N=C/c1ccccc1O	-6%	4	1.8µM*	-2%	-57%	-4
Cc1cccc(C)c1NC(=O)C1C(c2ccc3c(c2)OCO3)=Nc2ccccc2N1C(=O)c1cccc(C(F)(F)F)c1 (stereo not drawn)	-3%	-57*	.	-15%	.	.
CCOC(=O)c1c(NC(=O)CN2CCCCC2)sc(CN(C)C)c1-c1ccccc1	12%	-60*	-12%	16%	-9%	-4
O=C(/C=C/c1ccccc1)Nc1nc(-c2cccs2)ns1	.	.	0%	.	-27%	.
CCN(CC)S(=O)(=O)c1ccc2[nH]cc(C(=O)NCCC3=CCCCC3)c(=O)c2c1	23µM*	?	?	?	-44%	4
O=C(C#Cc1ccccc1)c1cccc([N+](=O)[O-])c1	?	-74*	?	-17%	-29%	-8
O=C(NC(=S)Nc1ccc(S(=O)(=O)NC2CCCCC2)cc1)c1cccs1	?	-65*	?	-16%	1%	-5
CC(C)N(Cc1cn[nH]c1-c1ccc(-c2ccccc2)cc1)Cc1nccn1C	21µM*	-74*	?	15µM*	-14%	-3
Cc1ccc(C)c(-n2c3nc(=O)[nH]c(=O)c-3cc3cc([N+](=O)[O-])ccc32)c1	5.2µM*	-99*	?	6.5µM*	-70%	17
